# In all, about 87,000 compounds went through this assay and about 360 (0.41%) were called active. Many of the other results were omitted from the sample, so actives are more common in it than they were. A number with no mark means an inactive call. Cut-off read from the data, not from the text of the source: active = cytotoxicity above about 50%; inactive = the rest.
# Experiment: cytotoxicity in HT1080 fibrosarcoma cells, cell-based, fluorescence readout (AID 620);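 note: cells exposed to compound overnight then 4 h with Alamar Blue; 0% = vehicle DMSO and 100% = killing control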
# Conditions: HT1080 viability, at 10 µM, stronger effect = higher value
row,Structure (SMILES),cytotoxicity
1,Cc1cc(C(=O)NCCCN2CCOCC2)n(-c2ccccc2)n1,-1.5%
2,Cc1csc(NC(=O)c2cc3c(s2)CCC3)n1,20.8%
3,COc1ccc(-c2nnc3n2N=C(c2ccccc2)CS3)cc1OC,-10.6%
4,Cc1c(C(=O)OCC(C)C)[nH]c2c1C(=O)CC(c1ccco1)C2 (stereo not drawn),63.9% (active)
5,O=S(=O)(c1ccc2c(c1)C(=NO)c1cc(S(=O)(=O)N3CCCCC3)ccc1-2)N1CCCCC1,102% (active)
6,CCOC(=O)CSC1=C(C#N)C(c2ccccc2OC)CC(=O)N1 (stereo not drawn),-1%
7,O=C(Nc1ccc(N2CCN(C(=O)c3ccco3)CC2)c(Cl)c1)c1c(F)c(F)c(F)c(F)c1F,-3%
8,Cc1cccc(-c2noc(CCC(=O)NCc3ccco3)n2)c1,7.3%
9,CCOC(=O)CS(=O)(=O)c1nc(-c2ccccc2)cc(C(F)(F)F)n1,8.3%
10,CC(C)(C)c1ccc(C(=O)Nc2cnccn2)cc1,-0.1%
11,COc1ccc(C(=O)N2CCN(c3cccc(Cl)c3)CC2)c(OC)c1,15.6%
12,Cn1c(SCc2ccccc2Cl)nc2ccccc21,30.7%
13,CC(C)Oc1ccccc1C1CC(=O)Nc2cc3c(cc21)OCO3 (stereo not drawn),67.4% (active)
14,COc1ccc(S(=O)(=O)Nc2cc3c(C(C)=O)c(C)oc3c3ccccc23)cc1,62.6% (active)
15,Cc1ccc(NCC(=O)N/N=C\C(Br)=C\c2ccccc2)cc1,8.3%
16,CC(C)(C)NC(=O)c1ccccc1-c1nc(-c2ccccc2Cl)no1,-5.2%
17,Cn1cc(/C=N/n2cnc3sc4c(c3c2=O)CCCC4)c2ccccc21,-0.6%
18,CCc1ccc(NC(=O)c2ccccc2NC(=O)C2CCCO2)cc1 (stereo not drawn),-5.7%
19,COc1ccc(CNC(=O)C2CC(c3ccc(F)cc3)=NO2)cc1 (stereo not drawn),3.2%
20,CC(C)Cc1nnc(NC(=O)CC(=O)Nc2ccccc2C(=O)O)s1,-4.8%
21,CN(C)c1ccc(-c2nn3c(-c4ccc(Cl)cc4)nnc3s2)cc1,-10.2%
22,CCOC(=O)N1CCC(NC(=O)c2ccc3c(c2)sc2nc(-c4cccc(OC)c4)cn23)CC1,11.5%
23,CCOC(=O)CSC1=C(C#N)C(c2ccc(C)s2)CC(=O)N1 (stereo not drawn),58% (active)
24,Cc1ccc(C2CC(=O)Nc3cc4c(cc32)OCCO4)s1 (stereo not drawn),7.9%
25,COc1cc(C(=O)N2CCN(c3cc(Cl)ccc3Cl)CC2)cc(OC)c1OC,66% (active)

row,Structure (SMILES),cytotoxicity
1,CCn1ncc(C2=NOC(C(=O)Nc3ccc(C)cc3)C2)c1C (stereo not drawn),7.8%
2,CCn1c(SCC(=O)c2ccc(NS(=O)(=O)c3ccccc3)cc2)nnc1-c1cccs1,-0.1%
3,CC1(C)CC(=O)C=C(NCCN2CCN(C(=O)Nc3ccc(Cl)cc3)CC2)C1,-6.1%
4,CCCCNc1c(C(=O)OCC)c(=O)[nH]c2ccccc12,0.1%
5,COC(=O)CCS(=O)(=O)c1nc(-c2ccccc2)cc(C(F)(F)F)n1,2.4%
6,COC(=O)c1ccccc1NC1=C/C(=N\S(=O)(=O)c2cccs2)c2ccccc2C1=O,-53%
7,O=S(=O)(c1ccccc1C(F)(F)F)N1CCC(n2cnc3ccccc32)CC1,-0.9%
8,CC(C)Cn1c(N)c(S(=O)(=O)c2cccs2)c2nc3ccccc3nc21,30.5%
9,COc1cccc(C(c2sc3nc(C)nn3c2O)N2CCc3ccccc3C2)c1 (stereo not drawn),-7.4%
10,CC1=CC(C)(C)N(S(=O)(=O)c2ccc(C)cc2)c2cc(C)ccc21,63.7% (active)
11,CCCCn1c(SCC(=O)N2CCC(C)CC2)nc2cc(S(N)(=O)=O)ccc21,27.9%
12,CCN(Cc1ccccc1)S(=O)(=O)c1ccc(S(=O)(=O)N(Cc2ccccn2)Cc2ccco2)cc1,11.3%
13,CCOc1c(OC)cccc1C1CC(=O)Nc2cc3c(cc21)OCCO3 (stereo not drawn),-3.8%
14,COc1ccc(C(=O)C(CN2CCOCC2)c2ccccc2)cc1F (stereo not drawn),25.3%
15,Cc1cccc(-n2nnnc2SCC(=O)NCCN2C(=O)CSC2=O)c1,-3.3%
16,COc1ccc2[nH]c(=O)c(C(c3nnnn3C3CCCC3)N3CCN(Cc4ccc5c(c4)OCO5)CC3)cc2c1 (stereo not drawn),-0.4%
17,COC(=O)c1c(C)oc2c1cc(NS(=O)(=O)c1cccs1)c1ccccc12,0.6%
18,COc1ccc(CNC(=O)C2CC(c3ccc(OC)cc3)=NO2)cc1 (stereo not drawn),-0.6%
19,CCOC(=O)COc1cccc2c(=O)n(CC(=O)NCc3ccc4c(c3)OCO4)ccc12,13.3%
20,COc1ccccc1/C=N/n1c(C)nnc1-n1nc(C)cc1C,9.8%
21,Nc1nc(SCc2ccc(Cl)cc2)ns1,-0.5%
22,Cc1cccc(C)c1-n1c(C)cc(/C=C2\NC(=O)NC2=O)c1C,15.3%
23,CC1CCCN(S(=O)(=O)c2ccc(NC(=O)CN3CCN(C)CC3)cc2)C1 (stereo not drawn),-6.1%
24,Cc1nn(C)cc1C1C2=C(CC(C)(C)CC2=O)OC2=C1C(=O)CC(C)(C)C2,14.2%
25,c1ccc(-c2nnc(-c3ccccn3)nc2NC2CCCCC2)cc1,50.7% (active)

row,Structure (SMILES),cytotoxicity
1,CCn1cc(C(=O)NCc2cccs2)c(=O)c2ccc(C)nc21,-4%
2,NS(=O)(=O)c1ccc(CCNc2nc(CN3CCCCC3)nc3sc4c(c23)CCC4)cc1,28.3%
3,COc1cccc2c(=O)n(CC(=O)NC3CCCC3)ccc12,2.2%
4,Brc1ccc(C2C3=C(Nc4ncnn42)c2ccccc2OC3c2ccncc2)cc1 (stereo not drawn),44.4%
5,O=S(=O)(Nc1ccccn1)c1ccc(Cl)cc1,-6.1%
6,CCN1CCCC1CNC(=O)CN1C(=O)COc2ccc(C)cc21 (stereo not drawn),-4.1%
7,CO/N=C/C(=N\Nc1ccc(OC)cc1)C(=O)c1ccc(OC)cc1,11.7%
8,Fc1ccc(Br)cc1C1C=C(c2ccc(Br)cc2)Nc2ncnn21 (stereo not drawn),-11.5%
9,Cc1occc1C(=O)Nc1ccc2c(c1)OCCO2,11.2%
10,COc1ccc(C2CC(=O)c3cnc(N4CCN(Cc5ccccc5)CC4)nc3C2)cc1 (stereo not drawn),22.6%
11,CCOC(=O)c1[nH]c(C)c(C(=O)NCc2ccc(C)cc2)c1C,-8.9%
12,COc1ccc(C(=O)SC2=NCCS2)cc1,-11.1%
13,CCNc1nc(NC(C)C)nc(NS(=O)(=O)c2ccc(Cl)cc2)n1,-8.8%
14,NC(=O)Nc1ccc(Oc2c(F)c(F)c(F)c(F)c2F)cc1,6%
15,CCOc1ccccc1-n1c(SCC(N)=O)nnc1-c1cccnc1,7.9%
16,CC1=CC(C)(C)N(C(=O)c2ccccc2)c2ccc(C)cc21,-8.8%
17,CCN1CCN(c2ncc3c(n2)CC(c2ccc(OC)c(OC)c2)CC3=O)CC1 (stereo not drawn),-13%
18,O=C(CCNS(=O)(=O)c1ccccc1F)NCc1ccc2c(c1)OCO2,-0.4%
19,CCOc1cc(S(=O)(=O)N2CCC(Cc3ccccc3)CC2)c(OCC)cc1-n1cnnn1,-6.4%
20,Nc1ccc(C(=O)N2CCCC2)cc1,13%
21,COc1ccc(CNC(=O)c2c(N)n(CCCN3CCOCC3)c3nc4ccccc4nc23)cc1,15.1%
22,Cc1cc(C)cc(N(CC(=O)N2CCN(Cc3ccccc3)CC2)S(=O)(=O)c2c(C)noc2C)c1,-0.8%
23,O=C(C1CCC(CNc2c(N3CCCCC3)c(=O)c2=O)CC1)N1CCCCC1 (stereo not drawn),-4.8%
24,O=C(Nc1ccc(N2CCOCC2)c(Cl)c1)c1ccc(Br)o1,51.4% (active)
25,CCn1cnc2cc(NCc3nc4ccccc4n3C)ccc21,1.7%

row,Structure (SMILES),cytotoxicity
1,CNC(=O)c1ncnnc1N(C)C(=O)NCc1ccccc1,-2.1%
2,Cc1cc(NC(=O)c2oc3ccccc3c2C)ccc1-n1cnnn1,75.3% (active)
3,C#CC(C)(CC)NC(=O)Cn1nnc(-c2ccc(S(C)(=O)=O)cc2)n1 (stereo not drawn),-5.1%
4,COc1cc(C2C(C#N)=C(C)NC3=C2C(=O)CC(C)(C)C3)cc(OC)c1O (stereo not drawn),-2.1%
5,CCc1ccccc1NC(=O)CN(C)Cc1nc(N)nc(Nc2ccccc2C)n1,-1%
6,c1ccc(CSc2ncccn2)cc1,4.3%
7,COc1cc(C2CC(=O)c3c([nH]c(C(=O)OCCOC(C)C)c3C)C2)cc(OC)c1OC (stereo not drawn),-1.3%
8,COC(=O)CSc1nnc(CNS(=O)(=O)c2ccc(C)cc2)n1C,6.8%
9,CN1CCC(N(C)C(=O)c2ccccc2Nc2ccc(SC(F)F)cc2)CC1,5.3%
10,CCOc1ccc(/C=C2/SC(=S)N(n3c(C)ccc3C)C2=O)cc1,-16.1%
11,CCOc1ccc(-c2cc(C(=O)N3CCN(c4ccccn4)CC3)c3ccccc3n2)cc1,52.4% (active)
12,Cc1noc(C)c1CSc1nc2ccccc2c(=O)n1-c1ccccc1,48.9%
13,CCOC(=O)c1[nH]c(C)c(C(=O)N2CCc3ccccc32)c1C,57.9% (active)
14,Cc1ccc(C(C(=O)NCc2ccccc2)N(C(=O)c2csnn2)c2cccc3ccccc23)o1 (stereo not drawn),-5.1%
15,O=C(OCn1ncc(Br)c(Br)c1=O)c1ccc(F)cc1,95.8% (active)
16,O=C1NC(c2ccccc2)=C(c2nc3ccccc3s2)C(c2ccc(F)cc2)N1 (stereo not drawn),-3.1%
17,Cc1ccc2nc(N/N=C\c3ccc([N+](=O)[O-])o3)nc(-c3ccccc3)c2c1,13.6%
18,COc1ccc2c(c1)sc1nc(-c3ccccc3)cn12,75.6% (active)
19,O=C(O)CSCCc1ccccn1,8.2%
20,CCCOc1c(OC)cccc1C1CC(=O)Nc2cc3c(cc21)OCO3 (stereo not drawn),-2.6%
21,COc1ccccc1NC(=S)NNC(=O)c1ccc(Cl)cc1Cl,-4%
22,C[C@@H](C(=O)NCCc1c[nH]c2ccccc12)[C@@H]1C[C@@]1(C)[C@@H](NC(=O)OCc1ccccc1)c1ccccc1,0.9%
23,CCOC(=O)Nc1cccc(Nc2ccccc2)c1,-3.2%

# Reference: PubChem BioAssay AID620 (Sanford-Burnham Center for Chemical Genomics, 2007)
